Among all 5,500 compounds or so, about 2,000 (36%) were called active. Inconclusive results (about 18%) are left out. Cut-off read from the data, not from the text of the source: active = normalized growth mostly below about 0.91 (no sharp cut-off); inconclusive = no clear call, values can overlap the other calls; inactive = mostly above about 0.92. Some of the results follow.
Experiment: chemical genetic growth profiling, strain panel (AID 1159580);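 note: tested at 20 µM; growth read once vehicle control cultures reached saturation at 30 °C; 1 = growth at the plate median or of vehicle wells; lower values mean less growth of the strain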
Settings: S. cerevisiae deletion strains, growth OD

Measured: normalized growth

C#C[C@]1(O)CCC2C3CCc4cc(OC)ccc4C3CC[C@@]21C (stereo not given in full)
inactive: locus YAL021C, strain ccr4, active compounds read low 1.02 | locus YAL026C, strain drs2, active compounds read low 0.956 | locus YAL030W, strain snc1, active compounds read low 0.987 | locus YBL061C, strain skt5, active compounds read low 0.968 | locus YBR009C, strain hhf1, active compounds read low 0.933 | locus YBR171W, strain sec66, active compounds read low 0.959 | locus YBR231C, strain swc5, active compounds read low 0.953 | locus YBR279W, strain paf1, active compounds read low 0.967 | locus YCL011C, strain gbp2, active compounds read low 0.923 | locus YCL061C, strain MRC1, active compounds read low 0.937 | locus YCL069W, strain vba3, active compounds read low 0.976 | locus YCR088W, strain abp1, active compounds read low 0.972 | locus YDL005C, strain med2, active compounds read low 0.985 | locus YDL040C, strain nat1, active compounds read low 0.982 | locus YDR001C, strain nth1, active compounds read low 0.982 | locus YDR069C, strain doa4, active compounds read low 1.01 | locus YDR159W, strain sac3, active compounds read low 0.949 | locus YDR195W, strain ref2 1.01 | locus YDR297W, strain sur2, active compounds read low 0.994 | locus YDR334W, strain swr1, active compounds read low 0.983 | locus YDR335W, strain msn5, active compounds read low 0.998 | locus YEL003W, strain gim4, active compounds read low 0.984 | locus YEL037C, strain rad23, active compounds read low 0.968 | locus YEL061C, strain CIN8 (second series), active compounds read low 0.972 | locus YER015W, strain faa2, active compounds read low 0.991 | locus YER016W, strain bim1, active compounds read low 0.99 | locus YER111C, strain swi4, active compounds read low 0.969 | locus YER155C, strain BEM2 (second series), active compounds read low 0.923 | locus YFR010W, strain ubp6, active compounds read low 0.962 | locus YGL167C, strain pmr1, active compounds read low 0.972 | locus YGL173C, strain kem1, active compounds read low 0.98 | locus YGL227W, strain vid30, active compounds read low 0.987 | locus YGL240W, strain doc1, active compounds read low 0.963 | locus YGL253W, strain hxk2, active compounds read low 0.912 | locus YHR013C, strain ard1, active compounds read low 0.926 | locus YHR027C, strain rpn1, active compounds read low 0.987 | locus YHR030C, strain SLT2, active compounds read low 0.974 | locus YHR079C, strain IRE1, active compounds read low 0.987 | locus YJL092W, strain hpr5, active compounds read low 0.96 | locus YJL095W, strain BCK1 (second series), active compounds read low 0.975 | locus YJL095W, strain BCK1, active compounds read low 0.975 | locus YJL115W, strain asf1, active compounds read low 0.988 | locus YJL129C, strain trk1, active compounds read low 0.965 | locus YJL154C, strain vps35, active compounds read low 0.983 | locus YJL164C, strain tpk1, active compounds read low 0.923 | locus YJL166W, strain qcr8, active compounds read low 0.923 | locus YJL187C, strain SWE1, active compounds read low 0.987 | locus YJR066W, strain TOR1, active compounds read low 0.933 | locus YKL160W, strain elf1, active compounds read low 0.913 | locus YKR026C, strain gcn3, active compounds read low 0.988 | locus YKR091W, strain srl3, active compounds read low 0.975 | locus YLL001W, strain dnm1, active compounds read low 0.903 | locus YLL026W, active compounds read low 0.979 | locus YLL041C, strain sdh2, active compounds read low 0.986 | locus YLR027C, strain aat2, active compounds read low 0.969 | locus YLR113W, strain HOG1, active compounds read low 0.931 | locus YLR221C, strain rsa3, active compounds read low 0.912 | locus YLR258W, strain gsy2, active compounds read low 0.956 | locus YLR320W, strain mms22, active compounds read low 0.902 | locus YLR342W, strain FKS1, active compounds read low 0.952 | locus YLR357W, strain rsc2, active compounds read low 0.909 | locus YLR370C, strain arc18, active compounds read low 0.966 | locus YLR384C, strain iki3, active compounds read low 0.986 | locus YML120C, strain ndi1, active compounds read low 0.933 | locus YMR058W, strain fet3, active compounds read low 0.935 | locus YMR125W, strain sto1, active compounds read low 0.951 | locus YMR129W, active compounds read low 0.977 | locus YMR205C, strain PFK2, active compounds read low 0.923 | locus YMR231W, strain pep5, active compounds read low 0.993 | locus YNL183C, strain NPR1, active compounds read low 0.917 | locus YNL209W, strain ssb2, active compounds read low 0.974 | locus YNL248C, strain rpa49, active compounds read low 0.951 | locus YNL322C, strain KRE1 (second series), active compounds read low 0.964 | locus YNR049C, strain mso1, active compounds read low 0.983 | locus YOR001W, strain rrp6, active compounds read low 1 | locus YOR070C, strain gyp1, active compounds read low 0.951 | locus YOR080W, strain dia2, active compounds read low 0.999 | locus YOR083W, strain WHI5, active compounds read low 0.919 | locus YOR106W, strain vam3, active compounds read low 0.969 | locus YOR231W, strain MKK1, active compounds read low 0.958 | locus YOR265W, strain rbl2, active compounds read low 0.969 | locus YOR270C, strain vph1, active compounds read low 0.949 | locus YOR290C, strain snf2, active compounds read low 0.874 | locus YPL051W, strain arl3, active compounds read low 0.923 | locus YPL078C, strain atp4, active compounds read low 0.902 | locus YPL106C, strain sse1, active compounds read low 0.913 | locus YPL240C, strain hsp82, active compounds read low 0.985 | locus YPL256C, strain CLN2, active compounds read low 0.973
active: locus YBR023C, strain chs3, active compounds read low 0.913 | locus YCL016C, strain dcc1, active compounds read low 0.912 | locus YDR137W, strain rgp1, active compounds read low 0.839 | locus YDR392W, strain spt3, active compounds read low 0.614 | locus YHR142W, strain chs7, active compounds read low 0.866 | locus YLR262C, strain YPT6 (second series), active compounds read low 0.798 | locus YNL071W, strain lat1, active compounds read low 0.89
